Screens from PubChem BioAssay.
Hits are enriched below; roughly 5.7% of the tested compounds scored in any of these assays.
DAX1 inh-1: DAX1 (NR0B1) inhibitors on StAR promoter, primary screen, cell-based, luminescence, SF-1 (NR5A1), full-length DAX-1. HEK293T StAR-luciferase reporter, SF-1/DAX-1 repression relief. inhibition, % at 6.8 µM. 1.1% of 370,000 active. AID 652010, 2013;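 active means inhibition above the mean over all tested compounds plus 3 SD, cut at about 3.6% in these data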;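 further: 0% = DAX-1 cells with DMSO and 100% = cells lacking DAX-1 with DMSO; higher inhibition means more luminescence from relief of DAX-1 repression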
ssDAF-12 act: S. stercoralis DAF-12 nuclear receptor activators, primary screen, cell-based, luminescence, HEK293, GRIP1 co-expression, lit1-tk-luc | HEK293 ssDAF-12/GRIP1 lit1-tk-luc reporter; % of 3 µM dafachronic acid response | activation, % at 6.8 µM | 1% of 370,000 active | AID 652126, 2013;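 active means activation above the mean over all tested compounds plus 3 SD, cut at about 0.9% in these data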;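 further: 0% = DMSO-only wells and 100% = 3 µM delta7-dafachronic acid wells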
DAX1 inh-2: DAX1 (NR0B1) inhibitors, primary screen, cell-based, HEK293, Gal4-DAX1, luciferase luminescence | Nuclear receptor subfamily 0 group B member 1 (Homo sapiens), P51843 | HEK293 Gal4-DAX1 luciferase reporter | inhibition, % at 6.75 µM | 0.99% of 340,000 active | AID 504766, 2011;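 active means inhibition above the mean over all tested compounds plus 3 SD, cut at about 4.2% in these data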;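 further: 0% = DAX1-transfected cells with DMSO and 100% = empty-vector control cells with DMSO; inhibition shows as a rise in luminescence from relieved DAX1 repression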
AHR activator: AHR activators, primary screen, cell-based, luminescence, luciferase reporter, human; Aryl hydrocarbon receptor (Homo sapiens), P35869; AHR-responsive luciferase reporter cells; activation, % at 5 µM; 2.5% of 320,000 active; AID 2796, 2010; in the data active means activation above about 47%;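 further: 0% = vehicle wells and 100% = reference agonist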
hcDAF12 agonist: H. contortus DAF-12 nuclear receptor activators, primary screen, cell-based, luminescence, HEK293, lit1-tk-luc reporter. HEK293 hcDAF-12 lit1-tk-luc reporter; 0% DMSO, 100% Δ7-dafachronic acid. activation, % at 6.8 µM. 1.4% of 370,000 active;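 active means activation above the mean of all tested compounds plus 3 SD, cut at about 5.5% in these data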;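 further: 100% = response to 3 µM Δ7-dafachronic acid high control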
hgDAF-12 ag: H. glycines DAF-12 receptor agonists, primary screen, cell-based, luminescence, HEK293, GAL4 fusion, UAS-luciferase | Nuclear hormone receptor DAF-12 (Heterodera glycines), GAL4 fusion | HEK293 GAL4-hgDAF12 UAS-luciferase reporter, agonist luminescence; normalized to butyrate control | activation, % at 6.8 µM | 1.8% of 370,000 active;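 active means activation above a cutoff set at the mean of all screened compounds plus 3 SD, cut at about 10% in these data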;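 further: 0% = DMSO wells and 100% = sodium butyrate wells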
* marks the source's active call; other numbers are inactive results.

Screening CC1(C(=O)NS(=O)(=O)c2cccc(OC(F)F)c2)CCN1C(=O)c1ccccc1CCc1ccccc1 (configuration not stated) returned DAX1 inh-1 -1, ssDAF-12 act 0, hcDAF12 agonist -2 and hgDAF-12 ag 2.
Fc1ccc(N2CCN(C3=Nc4ccccc4Sc4ccccc43)CC2)cc1 was read as DAX1 inh-1 -1, ssDAF-12 act 1.3*, hcDAF12 agonist -2 and hgDAF-12 ag -7.
COc1ccc(/C=C2\SC(=O)N(CC(=O)Nc3ccc(O)cc3)C2=O)cc1OC was read as DAX1 inh-1 0, ssDAF-12 act -1, DAX1 inh-2 0, hcDAF12 agonist -2 and hgDAF-12 ag -3.
`COc1cc(OC)c(C(=O)Nc2ccc3ccccc3c2)cc1OC` gave DAX1 inh-2 5.2* and AHR activator 28.
For CCOC(=O)C1=C(CSc2nc(-c3ccccc3)ccc2C#N)OC(N)=C(C#N)C1c1ccccc1 (configuration not stated) the results were DAX1 inh-1 1, ssDAF-12 act 0, DAX1 inh-2 3, AHR activator 29, hcDAF12 agonist 2 and hgDAF-12 ag 2.
For O=C(Nc1nc2ccc(Cl)cc2s1)[C@@H]1CCCN1C(=O)c1cccs1 the results were DAX1 inh-1 1, ssDAF-12 act 0, DAX1 inh-2 1, AHR activator 30, hcDAF12 agonist 5.7* and hgDAF-12 ag 10.
For O=C(Nc1ccc(Cl)cc1C(=O)Nc1ccc(Br)cn1)c1ccco1 the results were DAX1 inh-1 -2, ssDAF-12 act -2, DAX1 inh-2 0, AHR activator 61*, hcDAF12 agonist -1 and hgDAF-12 ag -2.
For CC(C)n1nnnc1SCC(=O)Nc1ccc2c(c1)OCO2 the results were DAX1 inh-1 1, ssDAF-12 act -1, DAX1 inh-2 2, AHR activator 56*, hcDAF12 agonist 0 and hgDAF-12 ag 4.
For Cc1cc(C)cc(NC(=O)CCCCCN2C(=O)[C@@H]3Cc4ccccc4CN3C2=O)c1 the results were DAX1 inh-1 0, ssDAF-12 act -1, DAX1 inh-2 1, AHR activator 0, hcDAF12 agonist -2 and hgDAF-12 ag 2.
`CCOC(=O)c1c(C)[nH]c(C(=O)N/N=C/c2ccc(Br)cc2)c1C` gave DAX1 inh-1 0, ssDAF-12 act 0, DAX1 inh-2 -1, AHR activator 67*, hcDAF12 agonist -1 and hgDAF-12 ag -5.
For CCN1CCSc2ccc(C(=O)Nc3ccc(NC(C)=O)cc3)cc21 the results were DAX1 inh-1 0, ssDAF-12 act -2, DAX1 inh-2 -2, AHR activator 11, hcDAF12 agonist -2 and hgDAF-12 ag -1.
O=C1C(=O)N(c2ccc(O)cc2)C(c2ccccc2[N+](=O)[O-])/C1=C(\O)c1ccccc1 (configuration not stated) was read as DAX1 inh-1 0, ssDAF-12 act 2.2*, DAX1 inh-2 2, AHR activator 36, hcDAF12 agonist 5 and hgDAF-12 ag 3.
CCc1ccc(CNC(=O)c2cc3c(C)nc4ccccc4c3o2)cc1 was read as DAX1 inh-1 -4, ssDAF-12 act -2, DAX1 inh-2 -2, AHR activator 2, hcDAF12 agonist -4 and hgDAF-12 ag -4.
For COc1ccc(-n2c(O)c(/C=N/NS(=O)(=O)c3cccc([N+](=O)[O-])c3)c3ccccc3c2=O)cc1OC the results were DAX1 inh-1 0, ssDAF-12 act -1, DAX1 inh-2 -1, AHR activator -5, hcDAF12 agonist -2 and hgDAF-12 ag -1.
